# Measured values from PubChem BioAssay AID779 (Sanford-Burnham Center for Chemical Genomics, 2007).
# Unmarked numbers belong to inactive results. How the calls were made is not given here.
# Assay: placental alkaline phosphatase inhibitors, dose response, counter-screen, biochemical, colorimetric (AID 779)
# Settings: PLAP counter-screen, colorimetric OD read-out
row,SMILES,IC50
1,N#CC(c1nc2ccccc2nc1N1CCCC1)S(=O)(=O)c1cccs1 (configuration not stated),> 50 µM
2,Fc1ccc(-c2cc3nc4c(c(N5CCOCC5)n3n2)CCCC4)cc1,> 50 µM
3,CCSC1=N/C(=C\c2ccc(-c3ccccc3[N+](=O)[O-])o2)C(=O)S1,> 50 µM
4,CSc1nc(SCCO)c2sc3nc(-c4ccco4)c4c(c3c2n1)CC(C)(C)OC4,> 50 µM
5,Cn1cc([N+](=O)[O-])c(C(=O)Nc2ccc3c(c2)OCCO3)n1,> 50 µM
6,COc1ccccc1N1CSC2=C(C#N)C(c3ccc(SC)cc3)CC(=O)N2C1 (configuration not stated),> 50 µM
7,CCCCCn1nc(-c2ccccc2)c2nc3ccccc3nc21,> 50 µM
8,COc1ccc(-n2c(NC(=O)c3ccc(Br)o3)c(C#N)c3nc4ccccc4nc32)cc1,> 50 µM
9,Cc1ccc2cc(/C=C3\N=C(c4ccccc4)OC3=O)c(N3CCOCC3)nc2c1,> 50 µM
10,CCCn1nc(-c2ccccc2)c2nc3ccccc3nc21,> 50 µM
11,COc1ccc(N(C(=O)c2ccco2)S(=O)(=O)c2cc(Cl)c(Cl)cc2Cl)cc1,> 50 µM
12,CCN1/C(=C/c2ccc3cccc(C)c3[n+]2CC)Sc2ccccc21,> 50 µM
13,CCOC(=O)C1=C(c2ccccc2)N=c2s/c(=C\c3cc(OC)c(OC)c(OC)c3)c(=O)n2C1c1cccs1 (configuration not stated),> 50 µM
14,CC(=O)Nc1ccc(NC2=Nc3ccccc3N3C2=Nc2c(c(C)nn2-c2ccccc2)C3c2ccccc2)cc1 (configuration not stated),> 50 µM
15,Cc1cc2ccccc2n1CCNC(=O)c1ccccc1,> 50 µM
16,CCCN1C(=O)/C(=C/C=C2\N(CC)c3ccccc3C2(C)C)SC1=S,> 50 µM

row,SMILES,IC50
1,CCn1c(COc2ccccc2C)nnc1SCC(=O)Nc1cc(C)on1,> 50 µM
2,CCOc1ccc(/C=C/C2=Cc3c(sc(NC(=O)CSc4n[nH]c(N)n4)c3C#N)C(C)(C)C2)cc1,> 50 µM
3,CCn1c(SCc2nc(-c3ccccc3)no2)nnc1-c1cccs1,> 50 µM
4,CCOc1ccc(S(=O)(=O)N(CC(=O)N/N=C/c2ccc(-c3ccc([N+](=O)[O-])cc3)o2)c2ccccc2)cc1,> 50 µM
5,O=C1/C(=C\c2ccco2)SC(=S)N1Cc1ccccc1,> 50 µM
6,CCOC(=O)c1cc(OC(=O)c2ccccc2OC)n(-c2ccccc2)n1,> 50 µM
7,CS(=O)(=O)N(CC(=O)Nc1cccc(Cl)c1)c1ccccc1Cl,> 50 µM
8,O=C(O)c1ccc(CN(c2ccccn2)S(=O)(=O)c2ccccc2)cc1,> 50 µM
9,Cc1ccsc1/C=C/C1=Cc2c(sc(NC(=O)CSc3n[nH]c(N)n3)c2C#N)C(C)(C)C1,> 50 µM
10,N#Cc1sc2nc(-c3cccs3)cc(-c3ccccc3)c2c1N,> 50 µM
11,CCn1nc(-c2ccccc2)c2nc3ccccc3nc21,> 50 µM
12,COC(=O)Sc1nnc(-c2ccc(Br)cc2)o1,> 50 µM
13,O=C(Nc1cccc2c1CCCC2)c1cc([N+](=O)[O-])ccc1Cl,> 50 µM
14,CCCCN1C(=O)/C(=C/C=C2\N(C)c3ccccc3C2(C)C)SC1=S,> 50 µM
15,C=CCn1c(=O)/c(=C/c2cc(OC)c(OC)c(OC)c2)s/c1=C(/C#N)c1nc2ccccc2n1C,> 50 µM
16,CCn1c2ccc(Cl)cc2c2nc3ccccc3nc21,> 50 µM
